IDH1 R132H inh: inhibitors of human mutant IDH1 R132H; IDH1-R132H enzyme, NADPH consumption, diaphorase/resazurin fluorescence; Potency, µM (highest dose often 76.6 µM), inactives show at the highest dose activity change, negative = inhibition, usual class: inhibitors; 390,000 compounds, 0.093% hits; AID 602179; further: on the % scale 0 is the no-effect control and ±100 the full control effect; nearly all actives have a fitted effect of over 65% in size
Target sequence (O75874 whole entry R132H, stated change not applied): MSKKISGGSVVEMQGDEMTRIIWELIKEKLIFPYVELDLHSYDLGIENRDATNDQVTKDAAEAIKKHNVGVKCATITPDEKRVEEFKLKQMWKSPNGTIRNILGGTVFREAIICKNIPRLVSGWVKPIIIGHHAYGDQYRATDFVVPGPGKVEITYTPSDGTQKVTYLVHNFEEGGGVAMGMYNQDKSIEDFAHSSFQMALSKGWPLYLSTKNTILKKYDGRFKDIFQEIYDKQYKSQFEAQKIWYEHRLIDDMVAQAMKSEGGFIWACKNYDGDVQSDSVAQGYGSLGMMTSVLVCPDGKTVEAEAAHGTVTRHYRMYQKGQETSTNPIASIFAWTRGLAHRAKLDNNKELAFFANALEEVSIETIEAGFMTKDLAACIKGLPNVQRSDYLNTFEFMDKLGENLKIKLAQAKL
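IDH1-R132H (0.5 ug/mL) preincubated 30 min with compound, then NADPH (0.016 mM) and alpha-KG (2 mM) added; 80 min at RT, pH 7.5. Remaining NADPH coupled via diaphorase/resazurin to fluorescence (540/590 nm); concentration-response curves normalized to no-enzyme control.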
rTrxR1 inhibitor: blocks rat thioredoxin reductase 1 | O89049 | recombinant rTrxR1, NADPH fluorescence consumption, selenite substrate | 390,000 compounds, 1% hits | Potency, µM (titrated, usually from 114 µM), for inactives: top-dose activity change, negative = inhibition, actives largely listed as inhibitors; further: on the % scale 0 is the no-effect control and ±100 the full control effect; nearly all actives have a fitted effect of over 65% in size
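Rat TrxR1 (90 nM in the dispensed reagent) was pre-reduced with 400 uM NADPH for 5 min at room temperature, then incubated with compound for 15 min. After 400 uM selenite was added, NADPH fluorescence (Ex 340/Em 450 nm) was followed for 8 min.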
Apoferritin bind: candidate novel general anesthetic via apoferritin binding | P02791 | apoferritin/1-aminoanthracene competitive binding, fluorescence | Potency, µM (top dose mostly 77.5 µM), without a hit: top-dose activity change, negative = displacement, usual class: inhibitors | 350,000 compounds, 0.074% hits; further: on the % scale 0 is the no-effect control and ±100 the full control effect; nearly all actives have a fitted effect of over 20% in size
Target sequence (P02791 2-175 limits assumed): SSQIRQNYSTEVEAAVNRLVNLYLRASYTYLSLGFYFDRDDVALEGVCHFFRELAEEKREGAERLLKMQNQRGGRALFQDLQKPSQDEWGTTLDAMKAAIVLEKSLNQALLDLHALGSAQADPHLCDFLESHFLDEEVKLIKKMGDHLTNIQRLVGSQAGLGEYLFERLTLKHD
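In PBS, apoferritin at 10 uM is loaded with 1-AMA from a 50% saturated solution. After 10 min of compound exposure at ambient temperature, reduced 535 nm fluorescence indicates probe displacement.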
ALOX12 inh: blocks human arachidonate 12S-lipoxygenase | purified 12hLO, xylenol orange hydroperoxide absorbance | P18054 | Potency, µM (series often up to 108 µM), inactives show at the top dose activity change, negative = inhibition, usual class: inhibitors | AID 1671190 | 580,000 compounds, 1.1% hits; further: on the % scale 0 is the no-effect control and ±100 the full control effect
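Purified human 12hLO (150 nM final) in 25 mM Hepes, 0.01% Triton X-100, pH 7.0 was preincubated 15 min at room temperature with compound. Then 40 uM arachidonic acid was added, 30 min. Hydroperoxide was read by Fe-XO absorbance ratio 573/405 nm.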
TrxR1 substrate: substrates of rat thioredoxin reductase 1; O89049; Potency, µM (titrated, usually from 114 µM), inactives show at the top dose activity change, negative = substrate turnover; 390,000 compounds, 0.01% hits; purified TrxR1 substrate turnover, NADPH consumption readout; AID 588456; further: on the % scale 0 is the no-effect control and ±100 the full control effect; nearly all actives have a fitted effect of over 50% in size
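Rat TrxR1, dispensed at 90 nM, was prereduced with 400 uM NADPH (final) for 5 min at ~22 deg C, then incubated with compound 15 min before 400 uM selenite. A first-read NADPH fluorescence drop versus no-compound background flagged substrates.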
Glioma ERSR ind: inducers of ER stress response in human glioma cells; U87-MG GRP78 promoter luciferase reporter, 16 h; Potency, µM, inactives show at the highest dose activation, actives largely listed as activators; 420,000 compounds, 0.02% hits; further: series mostly up to about 76 µM; % of control where 0% means no effect; nearly all actives have a fitted effect of over 35% in size
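ERSR induction read as luciferase luminescence (Bright-Glo, 10 min at room temperature) in stably transfected human U87-MG glioma cells exposed to compounds for 16 h, using GRP78 as sensor.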
Starred values were filed as active, the others as inactive; ? = inconclusive; · = not tested or not shown; [ ] = another dose, or the depositor's remark. This is a sample that favours compounds with a hit; in the whole collection about 1.7% have one here. The call rests on the fitted dose curve; in most records, active means well fitted curve in the direction sought with a large enough effect; inconclusive means small, poorly fitted or top-dose-only effect, or another doubt; inactive means no such curve, though single readings can be large; an effect the other way counts as inactive or inconclusive. Potency means the concentration at half of the fitted maximal effect.

SMILES	IDH1 R132H inh	rTrxR1 inhibitor	Apoferritin bind	ALOX12 inh	TrxR1 substrate	Glioma ERSR ind
CO[C@H]1C(=O)N(C2CCN(S(=O)(=O)c3ccc(C#N)cc3)CC2)[C@H]1c1ccncc1	·	·	·	43%	·	·
CCCn1nc([N+](=O)[O-])c(C(C#N)c2nc3ccccc3s2)c(Cl)c1=O (centres undefined)	1%	1.6µM*	?	?	0%	-4%
CCOC(=O)C1CCCN(CC(=O)N2CCCc3c2c(=O)oc2ccc(OCc4ccccc4)cc32)C1 (centres undefined)	-11%	-2%	3%	22µM*	25%	-1%
COC(=O)N1CCc2c(sc(NC(=O)C3COc4ccccc4O3)c2C(N)=O)C1 (centres undefined)	-6%	-26%	·	18µM*	7%[57.1 µM]	3%
Cn1nc2n(c1=O)CCN(C(=O)Cc1ccsc1)CC2	·	·	·	48%	·	·
FC(F)(F)c1ccc(Cl)c(N/N=C/C(c2ccccc2)c2ccccc2)c1	·	·	·	14%	·	·
Cc1nc2ccccn2c1-c1csc(NCc2ccco2)n1	-2%	16%	-12%	-2%	12%	-1%
O=C(CSc1ccc(-c2ccccn2)nn1)Nc1ccc(F)cc1F	18%	-9%	-5%	1%	-3%	-3%
COc1ccccc1N1CCN(CC(=O)Nc2nnc(C)s2)CC1	·	·	·	-6%	·	·
Cc1ccc(C(=O)CSC2=C(C#N)C(c3ccco3)CC(=O)N2)c(C)c1 (centres undefined)	7%	?	?	50µM*	-9%[57.1 µM]	-3%
Cc1ccc(C(=O)N2CCCN(c3cc(-c4ccc(F)cc4)[nH]n3)CC2)cc1	·	·	·	51%	·	·
Cc1oc2c(c1C(=O)N1CC(C)(C)C(C)(O)C1)C(=O)CCC2 (centres undefined)	·	·	·	6%	·	·
Oc1cc2c(cc1O)[C@H]1c3ccc(O)c(O)c3OC[C@@]1(O)C2	2%	10µM*	·	?	3%	0%
O=C(c1cc(O)c(O)c([N+](=O)[O-])c1)c1ccccc1F	4%	?	·	?	?	-11%
CCN(CC)c1cc(Cl)c2nonc2c1N	5%	9%[11.4 µM]	-7%	?	0%[11.4 µM]	1%
CCCCc1c(C)nc(Nc2nc(C)c3cc(C)ccc3n2)[nH]c1=O	·	·	·	-1%	·	·
O=C1CC(N2CCC(c3nc4ccccc4o3)CC2)C(=O)N1c1ccc(Cl)c(C(F)(F)F)c1 (centres undefined)	6%	18µM*	?	-4%	1%	-3%
Cc1ccc2[nH]c3c(=O)n(CC(=O)N4CCN(C)CC4)ncc3c2c1	1%	35µM*	-6%	3%	2%	-4%
CCc1nn(CC(=O)N(CC)Cc2ccccc2)c(=O)c2cc3occc3n12	0%	-9%	?	-11%	-7%	-1%
CCC1(N2CCN(S(=O)(=O)c3ccc4c(c3)CCCC4)CC2)CCN(C(=O)C(C)C)C1 (centres undefined)	·	·	·	22µM*	·	·
CC1CCN(C(=O)C(=O)N2CCN(c3nc(-c4ccco4)c4c(c3C#N)CCCC4)CC2)CC1	·	·	·	32µM*	·	·
CNc1oc(-c2ccc(Cl)cc2)nc1C#N	5%	40µM*	29%	-7%	190%	1%
O=S(=O)(O)c1cc(I)c(O)c2ncccc12	·	·	·	?	·	-5%
COc1cc(/C=C2\SC(=Nc3ccccc3)NC2=O)cc(Cl)c1O	0%	1%	-8%	?	-5%	14%
C=CCOC(=O)c1cc(-c2ccc(/C=C3\C(=O)NC(=O)C(C#N)=C3C)o2)ccc1Cl	2%	?	?	7.1µM*	-10%	2%
SMILES	IDH1 R132H inh	rTrxR1 inhibitor	Apoferritin bind	ALOX12 inh	TrxR1 substrate	Glioma ERSR ind
O=C(CSc1ccc(-c2ccco2)nn1)NCc1ccc(Cl)cc1	4%	28µM*	1%	?	1%	0%
CC(=O)CSc1nsc(SCC(C)=O)c1C#N	-3%	71µM*	-9%	?	-7%	-2%
O=C(O)C1=C[C@H](c2ccc(Br)cc2)C[C@H](OCCCCO)O1	-11%	18%	-4%	35µM*	2%	-3%
COc1ccc(CNC(=O)COc2ccc3c(C(F)(F)F)cc(=O)oc3c2)cc1	·	·	·	10%	·	·
CCCCC1(CO)C(=O)N(c2ccccc2)N(c2ccccc2)C1=O	8%	7%	-1%	414%	1%	-2%
O=C(O)COc1ccccc1C(Nc1cccnc1)c1cc(Cl)c2cccnc2c1O (centres undefined)	?	0.56µM*	28µM*	·	1%[57.1 µM]	-5%
O=C1COc2ccc(-c3ccncc3)nc2CN1Cc1ccccc1F	·	·	·	15%[176 µM]	·	·
COc1cccc(Nc2nc(-c3ccc(CNC(C)=O)cc3)cs2)c1	·	·	·	16µM*	·	·
CCc1ccc2oc(=O)cc(-c3oc4ccccc4c3NC(=O)C3CC3)c2c1	·	·	·	7.9µM*	·	·
COc1ccc(NC(=O)/C(Cl)=C(/Cl)S(=O)(=O)Cc2ccc(C)cc2)cn1	2%	2.2µM*	?	·	11%[57.1 µM]	-16%
COc1ccc(CN2CC3(CCN(C(=O)Cc4c[nH]c5ccccc45)CC3)C2=O)cc1	·	·	·	16%	·	·
O=C1OC2(c3ccccc31)c1ccccc1-c1ccccc12	17%	12%[57.1 µM]	·	13%	-6%	-2%
Cc1cccc(NC(=S)NCCc2ccccc2)n1	12%	-23%	-15%	20µM*	-4%[57.1 µM]	5%
CC(/C=C1\SC(=S)N(NS(=O)(=O)c2ccc(C)cc2)C1=O)=C\c1ccccc1	1%	3%	-5%	16µM*	-3%	-5%
COC(=O)C1=C(C)N(c2ccc(S(N)(=O)=O)cc2)C(=O)C1	-4%	?	-5%	-3%	-7%	1%
CN(CCC#N)c1ccc(/C=N/NC(N)=S)cc1	·	·	·	18µM*	·	·

Source: PubChem BioAssay (National Center for Advancing Translational Sciences (NCATS))
